# Assay results taken from PubChem BioAssay (NCATS).
# Inconclusive results are not listed. Entries that show only a call come without a potency. The source made the active and inactive calls. Unless noted, calls follow the shape of the dose curve; as a rule, active = well fitted curve in the direction sought with a large enough effect; inconclusive = small, poorly fitted or top-dose-only effect, or another doubt; inactive = no such curve, though single readings can be large; an effect the other way counts as inactive or inconclusive.
# What was measured:
# [1] = Confirmation and Secondary Assay for Modulators of Hemoglobin Beta Chain Splicing at IVS2 654 locus (AID 910);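 also: HeLa cells stably carrying EGFP split by mutant beta-globin IVS2-654 intron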
# Summary of the method: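 HeLa cells stably expressing EGFP interrupted by β-globin IVS2-654 intron, seeded overnight in Opti-MEM/2% FCS, then treated 2 days at 37 °C. Restored splicing read as total peak GFP intensity per well by laser scanning cytometry (488 nm excitation, 500–520 nm emission); 500 nM antisense PNA as control.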
# [2] = Confirmation and Secondary Assay for Modulators of Hemoglobin Beta Chain Splicing at IVS2 705 locus (AID 930);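 also: HeLa cells stably expressing the EGFP-705 splicing reporter; GFP fluorescence per well restored by corrected splicing of the IVS2-705 intron in EGFP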
# Summary of the method: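 HeLa cells stably carrying EGFP interrupted by mutant beta-globin intron 2 (IVS2-705) treated 2 days at 37C with compound; 500 nM antisense PNA as control. Correct splicing read as total peak GFP intensity per well by laser-scanning cytometry.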
# [3] = qHTS Assay for Lipid Storage Modulators (AID 1519; calls by dose curve); conditions: Drosophila S3 cells, BODIPY lipid droplet/cell ratio, laser cytometry, cells loaded with oleic acid
# Summary of the method: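 Cells seeded at 5,000 per well were treated with compounds over a concentration series and loaded with oleic acid (400 uM, as added). Lipid droplet fluorescence (488 nm excitation, 500-530 nm channel) was read by laser-scanning cytometry and normalized to 20 uM Triacsin C.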
# Furin (Homo sapiens) = Furin (Homo sapiens) (UniProt P09958); experiment: Furin counterscreen qHTS for Zika virus inhibitors (AID 1347149);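 also: purified recombinant full-length human furin enzyme at 5 nM; fluorescence gain from furin cutting a BOC-RVRR-AMC peptide substrate over 15 min; top concentration of the series differs between compounds; nearly all actives have a fitted effect of over 70% in size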
# Chain of Furin (Homo sapiens) (P09958 whole entry, looked up): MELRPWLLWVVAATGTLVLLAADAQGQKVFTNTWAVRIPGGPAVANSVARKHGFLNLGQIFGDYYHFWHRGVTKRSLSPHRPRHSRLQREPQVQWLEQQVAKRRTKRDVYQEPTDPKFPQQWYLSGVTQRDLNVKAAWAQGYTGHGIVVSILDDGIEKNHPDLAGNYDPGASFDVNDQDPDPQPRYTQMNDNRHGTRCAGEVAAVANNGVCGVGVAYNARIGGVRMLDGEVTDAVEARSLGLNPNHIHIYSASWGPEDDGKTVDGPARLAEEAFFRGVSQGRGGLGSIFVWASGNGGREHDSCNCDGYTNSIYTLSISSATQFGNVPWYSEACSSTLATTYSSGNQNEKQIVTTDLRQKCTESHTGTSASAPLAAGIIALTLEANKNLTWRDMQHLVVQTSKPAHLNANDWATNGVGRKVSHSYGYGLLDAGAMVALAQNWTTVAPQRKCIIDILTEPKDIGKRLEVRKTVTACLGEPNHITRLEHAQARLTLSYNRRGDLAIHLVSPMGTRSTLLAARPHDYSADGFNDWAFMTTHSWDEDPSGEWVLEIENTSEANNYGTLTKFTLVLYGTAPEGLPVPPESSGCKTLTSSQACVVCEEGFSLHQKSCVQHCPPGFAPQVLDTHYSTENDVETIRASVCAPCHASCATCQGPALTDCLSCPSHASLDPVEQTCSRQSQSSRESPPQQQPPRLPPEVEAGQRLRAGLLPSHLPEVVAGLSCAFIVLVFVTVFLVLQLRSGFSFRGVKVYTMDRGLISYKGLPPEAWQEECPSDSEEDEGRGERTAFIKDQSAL
# Summary of the method: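 Counterscreen measures cleavage of 2 microM BOC-RVRR-AMC, below its ~15 microM Km, by 5 nM full-length human furin at pH 7.0 after a 15-min compound preincubation. Inhibition derives from the 15-min fluorescence increase at 37C.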
# [4] = Confirmatory screen GU Rhodamine qHTS for Zika virus inhibitors qHTS (AID 1347157); also: potency is read from the fitted curve at half-maximal effect; nearly all actives have a fitted effect of over 70% in size
# Summary of the method: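 Buffer 10 mM Tris-HCl pH 8.0, 0.01% Tween 20. Unlinked protease 25 nM; compound preincubation 15 min, RT, protected from light. Substrate Rhod110, 1.5 microM; ~15% conversion in 15 min.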
# [5] = ZIKV-mCherry secondary qHTS for Zika virus inhibitors (AID 1347158); also: top concentration of the series differs between compounds
# Summary of the method: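 Percent infection is the share of Hoechst-identified Vero nuclei with mCherry signal above 450 RFU (3 SD over negative controls). Cells were infected with recombinant ZIKV-mCherry at MOI 1 after compound addition and imaged 48–72 h later.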
# [6] = system: Zika virus NS2B-NS3 protease (linked construct); experiment: Primary screen NINDS Rhodamine qHTS for Zika virus inhibitors (AID 1347160); also: potency is read from the fitted curve at half-maximal effect; nearly all actives have a fitted effect of over 55% in size
# Summary of the method: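 Aprotinin served as in-plate control. Conditions: 25 nM linked NS2B-NS3, pH 8.0 Tris buffer, titrated compounds, 15 min preincubation and 15 min reaction with 1.5 microM Rhod110 substrate at room temperature.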
# [7] = Confirmatory screen NINDS Rhodamine qHTS for Zika virus inhibitors (AID 1347161); also: potency is read from the fitted curve at half-maximal effect; nearly all actives have a fitted effect of over 60% in size
# Summary of the method: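 Single-chain NS2B-NS3 protease, 25 nM, pH 8.0; compounds preincubated 15 min. Activity: Rhodamine110 release from 1.5 microM substrate over 15 min, room temperature, data fitted to 4-parameter Hill.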
# [8] = system: Zika virus NS2B-NS3 protease (linked); experiment: 384 well plate NINDS AMC confirmatory qHTS for Zika virus inhibitors (AID 1347163); also: potency is read from the fitted curve at half-maximal effect; nearly all actives have a fitted effect of over 50% in size
# Summary of the method: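 Fluorescence at 355/460 nm was read after 25 minutes of cleavage of 30 microM Ac-VKTGKR-AMC at room temperature, in the dark. Before substrate addition, compounds (up to 1 mM final) sat ~15 minutes with 5, 30 or 60 nM linked protease. Signals were normalized to no-enzyme and no-inhibitor wells.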
# [9] = system: Zika virus NS2B-NS3 protease (linked construct); experiment: 384 well plate NINDS Rhodamine confirmatory qHTS for Zika virus inhibitors (AID 1347164);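 also: fluorescence from protease cleavage of Ac-LKRR-rhodamine 110 substrate; potency is read from the fitted curve at half-maximal effect; nearly all actives have a fitted effect of over 65% in size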
# Summary of the method: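 Enzyme (final 5/30/60 nM) + cpd (DMSO), ~15 min; add Ac-LKRR-Rd 10 microM final; 25 min RT, dark; FI ex 485/em 538; normalized to no-enzyme, no-inhibitor ctrls; aprotinin intraplate ctrl.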
# [10] = OV-KATE Cancer Cell Toxicity qHTS against the NCATS CANVASS Library (AID 1347345)
# Summary of the method: (§1)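 1000 cells/well seeded and rested 4 h at 37 °C before pin transfer of compounds in an 11-pnt series. Exposure 72 h at 37 °C/5% CO2; viability by CellTiter-Glo luminescence after 15 min at room temperature.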
# [11] = HPAF-II Cancer Cell Toxicity qHTS against the NCATS CANVASS Library (AID 1347346); also: nearly all actives have a fitted effect of over 55% in size
# Summary of the method: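 Cytotoxicity read-out was CellTiter-Glo luminescence after 72 h at 37 degrees C exposure of HPAF-II cells (1000/well) to compounds in an 11-point titration.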
# [12] = Panc-1005 Cancer Cell Toxicity qHTS against the NCATS CANVASS Library (AID 1347349); also: potency is read from the fitted curve at half-maximal effect; nearly all actives have a fitted effect of over 60% in size
# Summary of the method: as §1
# [13] = A2780 Cisplatin Sensitive Ovarian Cancer Cell Toxicity qHTS against the NCATS CANVASS Library (AID 1347353); also: nearly all actives have a fitted effect of over 60% in size
# Summary of the method: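 Cisplatin-sensitive A2780 ovarian cells (750/well) received compound in 11 concentrations, and were incubated 72 h at 37 °C. ATP content was measured by ATPLite luminescence; bortezomib served as control.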
# [14] = UWB1.289-WTBRCA1 Cancer Cell Toxicity qHTS against the NCATS CANVASS Library (AID 1347354)
# Summary of the method: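 Toxicity was measured as CellTiter-Glo luminescence after 72 h exposure to an 11-point compound series. Compound was added to 1000 cells/well 4 h after seeding.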
# [15] = HPAF-II 24hr Apoptosis Induction qHTS against the NCATS CANVASS Library (AID 1347356)
# Summary of the method: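 Caspase-Glo 3/7 luminescence, read after 15 min room-temperature development, measures apoptosis in HPAF-II cells treated 24 h at 37 degrees C with an 11-point concentration series; 500 cells/well; doxorubicin control.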
# [16] = HEK293 18hr Apoptosis Induction qHTS against the NCATS CANVASS Library (AID 1347357)
# Summary of the method: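 Cells seeded at 500/well in DMEM + 10% FBS. Compounds pinned, 11 concentrations. 18 h, 37 degrees C/5% CO2. Caspase-Glo 3/7 added, 15 min RT dark, luminescence read.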
# [17] = HPAF-II 12hr Apoptosis Induction qHTS against the NCATS CANVASS Library (AID 1347358)
# Summary of the method: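 Caspase-3/7 activation by DEVD-substrate luminescence (Caspase-Glo 3/7, 15 min, room temperature) after a 12-hour compound exposure in 11 concentrations, of HPAF-II pancreatic cells seeded at 500/well in DMEM with 10% FBS.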
# [18] = HEK293 24hr Apoptosis Induction qHTS against the NCATS CANVASS Library (AID 1347359)
# Summary of the method: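 HEK293 cells, 500 per well, exposed to an 11-point compound series for 24 hours at 37 degrees C. Caspase 3/7 activity read by Caspase-Glo luminescence (DEVD substrate) after 15 min at room temperature.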
# [19] = HEK293 12hr Apoptosis Induction qHTS against the NCATS CANVASS Library (AID 1347361)
# Summary of the method: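 Cells are seeded, dosed with an 11-point compound series and incubated 12 hours. Caspase-3/7 activity is detected by luminescent DEVD-substrate reagent after 15 minutes at room temperature.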
structure (smiles),measurement,setting,value
O=C(OC1Cc2c(O)cc(O)cc2OC1c1cc(O)c(O)c(O)c1)c1cc(O)c(O)c(O)c1 (configuration not stated),outcome,[1],inactive
same,outcome,[2],inactive
same,"activity change, negative = inhibition",[3]; at 57.5 µM (top of the series),7.9% (inactive)
same,max response,[3]; measured here: cell count channel max response,1.63%
same,max response,[3]; measured here: lipid channel max response,13.6%
same,Potency,Furin (Homo sapiens),inactive
same,Potency,[4],7.94 µM (active)
same,Potency,[5],inactive
same,Potency,[6],1.56 µM (active)
same,Potency,[7],7.94 µM (active)
same,Potency,[8],15.8 µM (active)
same,Potency,[9],89.1 µM (active)
same,Potency,[10],inactive
same,Potency,[11],inactive
same,Potency,[12],18.8 µM (active)
same,Potency,[13],inactive
same,Potency,[14],inactive
same,outcome,[15],inactive
same,Potency,[16],inactive
same,Potency,[17],inactive
same,Potency,[18],inactive
same,Potency,[19],inactive
